# Values joined by “and” are separate entries in the source; they are usually repeats but may differ in a detail not shown here. Equal entries are not always repeated. Results filed as inconclusive are left out. A call without a number means that no potency is given here. A structure can be active in one record and inactive in another. Active and inactive are the calls of the source. Unless noted, calls come from the whole dose curve; as a rule, active = well fitted curve in the direction sought with a large enough effect; inconclusive = small, poorly fitted or top-dose-only effect, or another doubt; inactive = no such curve, though single readings can be large; an effect the other way counts as inactive or inconclusive.
# Key:
# [1] = Primary qHTS for small molecule stabilizers of the endoplasmic reticulum resident proteome: Secreted ER Calcium Modulated Protein (SERCaMP) assay (AID 1508630)
# Summary of the method: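 The SH-SY5Y reporter protocol was run at 3 concentrations up to 38.3 uM (primary) or 11 concentrations (follow-up): 16 h compound, 100 nM thapsigargin for 4 h, then extracellular luciferase luminescence.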
# [2] = biological target: Cytochrome P450 2D6 (Homo sapiens) (UniProt P10635); test: Cytochrome P450 family 2 subfamily D member 6 (CYP2D6) small molecule antagonists: luciferase biochemical (cell-free) qHTS assay (AID 1645840; active = well fitted curve in the direction sought with a large enough effect in the repeat runs; an effect the other way counts as inactive or inconclusive; note: nearly all actives have a fitted effect of over 55% in size; note: potency is the fitted concentration of half-maximal effect)
# Cytochrome P450 2D6 (Homo sapiens), sequence (P10635 whole entry, looked up): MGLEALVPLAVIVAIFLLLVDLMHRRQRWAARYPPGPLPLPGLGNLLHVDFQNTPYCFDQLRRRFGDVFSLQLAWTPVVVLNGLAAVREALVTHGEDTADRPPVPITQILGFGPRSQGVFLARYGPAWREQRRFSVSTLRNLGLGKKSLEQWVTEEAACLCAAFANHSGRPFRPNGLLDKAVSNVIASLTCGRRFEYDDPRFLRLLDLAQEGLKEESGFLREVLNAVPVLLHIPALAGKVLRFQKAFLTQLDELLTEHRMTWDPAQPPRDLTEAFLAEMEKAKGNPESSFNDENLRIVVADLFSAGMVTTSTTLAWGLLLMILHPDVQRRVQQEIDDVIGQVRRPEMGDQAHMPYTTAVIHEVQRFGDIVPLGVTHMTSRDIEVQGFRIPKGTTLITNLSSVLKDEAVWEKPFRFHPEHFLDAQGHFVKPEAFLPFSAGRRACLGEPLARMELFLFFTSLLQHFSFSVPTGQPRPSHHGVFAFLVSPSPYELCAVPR
# Summary of the method: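 P450-Glo CYP2D6 system: proluciferin substrate converted by enzyme to luciferin, read by luminescence proportional to activity. Enzyme-substrate mix with compound 10 min at room temperature, then NADPH regeneration 1 h before detection reagent.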
# [3] = biological target: Cytochrome P450 3A4 (Homo sapiens) (UniProt P08684); test: Cytochrome P450 family 3 subfamily A member 4 (CYP3A4) small molecule antagonists: luciferase qHTS assay (AID 1645841; active = well fitted curve in the direction sought with a large enough effect in the repeat runs; an effect the other way counts as inactive or inconclusive; note: nearly all actives have a fitted effect of over 45% in size)
# Cytochrome P450 3A4 (Homo sapiens), sequence (P08684 whole entry, looked up): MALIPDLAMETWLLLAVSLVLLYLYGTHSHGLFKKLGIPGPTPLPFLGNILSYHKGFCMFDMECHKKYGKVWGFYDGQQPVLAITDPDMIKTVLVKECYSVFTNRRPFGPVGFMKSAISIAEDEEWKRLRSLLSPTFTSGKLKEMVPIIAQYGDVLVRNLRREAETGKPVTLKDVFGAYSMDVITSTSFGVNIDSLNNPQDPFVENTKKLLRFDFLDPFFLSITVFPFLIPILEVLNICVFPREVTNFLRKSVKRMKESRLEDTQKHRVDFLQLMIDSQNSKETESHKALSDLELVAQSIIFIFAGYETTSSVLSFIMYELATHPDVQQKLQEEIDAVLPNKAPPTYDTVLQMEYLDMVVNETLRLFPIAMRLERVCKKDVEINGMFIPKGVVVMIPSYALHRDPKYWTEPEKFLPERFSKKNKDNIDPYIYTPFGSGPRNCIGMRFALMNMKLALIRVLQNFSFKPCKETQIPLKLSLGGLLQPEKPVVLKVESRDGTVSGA
# Summary of the method: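 P450-Glo CYP3A4 enzyme with proluciferin substrate was preincubated with DMSO-dissolved compounds for 10 min at room temperature. NADPH regeneration solution started a 1 h reaction. Detection reagent stopped it, and luminescence was read after 20 min.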
# [4] = Primary qHTS for inhibitors of nuclear receptor binding SET domain protein 2 (NSD2) in an isogenic RCH-ACV NSD2 p.E1099K mutant (9B) (AID 1645876); note: nearly all actives have a fitted effect of over 70% in size; note: potency is the fitted concentration of half-maximal effect
# [5] = Primary qHTS for inhibitors of nuclear receptor binding SET domain protein 2 (NSD2) in an RCH-ACV wild type WT cells (2C) (AID 1645877); note: nearly all actives have a fitted effect of over 70% in size; note: potency is the fitted concentration of half-maximal effect
# [6] = biological target: Cytochrome P450 2C9 (Homo sapiens) (UniProt P11712); test: Cytochrome P450 family 2 subfamily C member 9 (CYP2C9) small molecule antagonists: luciferase biochemical (cell-free) qHTS assay (AID 1645842; active = well fitted curve in the direction sought with a large enough effect in the repeat runs; an effect the other way counts as inactive or inconclusive; note: nearly all actives have a fitted effect of over 55% in size; note: potency is the fitted concentration of half-maximal effect)
# Cytochrome P450 2C9 (Homo sapiens), sequence (P11712 whole entry, looked up): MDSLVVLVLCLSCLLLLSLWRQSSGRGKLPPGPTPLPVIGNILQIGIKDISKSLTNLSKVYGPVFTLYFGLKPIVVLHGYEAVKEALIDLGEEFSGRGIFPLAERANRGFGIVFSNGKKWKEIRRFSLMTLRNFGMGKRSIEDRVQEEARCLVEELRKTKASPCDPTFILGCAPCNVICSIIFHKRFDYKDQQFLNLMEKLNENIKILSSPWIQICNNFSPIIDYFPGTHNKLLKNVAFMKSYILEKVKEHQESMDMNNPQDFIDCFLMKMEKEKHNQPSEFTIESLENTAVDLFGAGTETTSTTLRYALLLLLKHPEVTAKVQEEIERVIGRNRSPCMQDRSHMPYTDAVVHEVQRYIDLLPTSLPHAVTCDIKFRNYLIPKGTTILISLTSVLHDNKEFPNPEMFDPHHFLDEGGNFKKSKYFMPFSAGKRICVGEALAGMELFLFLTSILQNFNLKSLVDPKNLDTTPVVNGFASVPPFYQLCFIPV
# Summary of the method: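 P450-Glo CYP2C9 system: proluciferin substrate with enzyme in mix containing 0.4% BSA, 10 min at room temperature, then NADPH regeneration solution added and incubated 1 h at 37C. Detection reagent stopped reaction; luminescence read after 20 min as RLU.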
# [7] = Cytotoxicity counterscreen for inhibitors of SARS-CoV-2 cell entry (AID 1645845; calls by dose curve; note: nearly all actives have a fitted effect of over 50% in size; note: potency is the fitted concentration of half-maximal effect)
# Summary of the method: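 After a 15 min room-temperature ATPLite 1step step, luminescence reflected ATP remaining in HEK293-ACE2 cells exposed to compound for 1 h plus 48 h at 37 C, with percent activity set by cell and no-cell controls.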
# [8] = Primary qHTS to identify inhibitors of SARS-CoV-2 cell entry (AID 1645846; calls by dose curve; note: nearly all actives have a fitted effect of over 45% in size; note: potency is the fitted concentration of half-maximal effect); conditions: activity change, negative = inhibition: at 57.1 µM (top of the series) unless noted
# Summary of the method: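 HEK293 cells stably expressing human ACE2, pre-treated 1 h with compound, then infected with MLV particles pseudotyped with Wuhan-Hu-1 spike (C-terminal 19-aa truncation). Luciferase luminescence after 48 h at 37 °C, normalised to spike PP and bald PP.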
# [9] = A High-Content qHTS Against Drug Library for the Identification of Small Molecules that Inhibit DYT1 Early Onset Primary Dystonia-Associated Cell Pathology (AID 1645839; calls by dose curve)
# Summary of the method: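 Induced EGFP-delE TorsinA cells are imaged after 48 h of compound treatment. Punctate fusion-protein distribution gives the %pathology value, while nuclei counts flag toxicity. Wild-type EGFP-hTOR1A cells define the normal pattern.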
# Papain (Carica papaya) = Papain (Carica papaya) (UniProt P00784); test: Primary qHTS assay for inhibitors of the protease papain (AID 1645873);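 note: papain turnover of Z-FR-AMC read as the AMC fluorescence gain over 10 min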; note: potency is the fitted concentration of half-maximal effect
# Papain (Carica papaya), sequence (P00784 whole entry, looked up): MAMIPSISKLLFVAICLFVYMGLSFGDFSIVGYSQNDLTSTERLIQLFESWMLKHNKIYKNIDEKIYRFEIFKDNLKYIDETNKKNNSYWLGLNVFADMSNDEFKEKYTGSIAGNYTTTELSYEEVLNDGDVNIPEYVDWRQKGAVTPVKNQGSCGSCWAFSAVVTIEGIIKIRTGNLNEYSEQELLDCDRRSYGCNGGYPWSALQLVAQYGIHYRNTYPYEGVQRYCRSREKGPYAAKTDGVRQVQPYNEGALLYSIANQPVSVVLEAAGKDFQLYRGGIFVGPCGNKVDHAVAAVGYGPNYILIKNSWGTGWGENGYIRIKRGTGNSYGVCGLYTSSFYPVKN
# [10] = biological target: Catechol O-methyltransferase (Homo sapiens) (UniProt P21964); test: Confirmatory Screen for Target Class Profiling of Small Molecule Inhibitors of Methyltransferases (AID 1745852; calls by dose curve); conditions: MTase-Glo luminescence, SAH detection, recombinant enzyme; measured here: COMT max response; stronger effect = lower value
# Catechol O-methyltransferase (Homo sapiens), sequence (P21964 whole entry, looked up): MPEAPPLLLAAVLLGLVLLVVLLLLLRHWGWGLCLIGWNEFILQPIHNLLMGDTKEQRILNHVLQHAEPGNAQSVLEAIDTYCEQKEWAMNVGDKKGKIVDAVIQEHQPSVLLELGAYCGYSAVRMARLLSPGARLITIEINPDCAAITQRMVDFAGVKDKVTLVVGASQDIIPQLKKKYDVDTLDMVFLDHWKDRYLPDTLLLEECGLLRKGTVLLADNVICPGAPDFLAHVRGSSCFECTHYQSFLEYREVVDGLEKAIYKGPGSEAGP
# [11] = biological target: Guanidinoacetate N-methyltransferase (Homo sapiens) (UniProt Q14353); test: as above; conditions: MTase-Glo luminescence, SAH detection, recombinant enzyme; activity change, negative = inhibition: at 57.3 µM (top of the series)
# [12] = VSVG counterscreen qHTS to identify inhibitors of SARS-CoV-2 cell entry (AID 1645847; calls by dose curve; note: potency is the fitted concentration of half-maximal effect; nearly all actives have a fitted effect of over 65% in size)
# Summary of the method: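 HEK293-ACE2 cells (Expi293F, human ACE2) pretreated 1 h with compound, then infected with MLV-based VSV-G pseudotyped particles for 48 h at 37 C; luciferase luminescence normalized to VSV-G PP and bald PP wells.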
smiles,measurement,setting,value
O=C(NCC1CCOCC1)c1cnc(Nc2ccc(Cl)cc2Cl)nc1C(F)(F)F,Potency,[1],inactive
same,Potency,[2],inactive
same,Potency,[3],inactive
same,Potency,[4],inactive
same,Potency,[5],inactive
COCC1(CO)C(=O)C2CCN1CC2 (stereo not drawn),Potency,[1],inactive
same,Potency,[2],inactive
same,Potency,[6],inactive
same,Potency,[7],inactive
same,"activity change, negative = inhibition",[8],-14.4%
CCN1CCN(C(=O)Cc2ccc(Nc3ncc(F)c(Nc4ccc(C(=O)Nc5ccccc5Cl)cc4)n3)cc2)CC1,Potency,[1],inactive
same,Potency,[2],inactive
same,Potency,[7],22.4 µM (active)
same,Potency,[8],8.91 µM (active)
same,Potency,[4],2.31 µM (active) and 2.63 µM (active)
same,Potency,[5],2.31 µM (active) and 2.35 µM (active)
O=C(O)c1cc(Oc2ccc(C(F)(F)F)cc2Cl)ccc1[N+](=O)[O-],Potency,[1],inactive
same,Potency,[9],inactive
same,Potency,[5],inactive
CCCCCCCCc1ccc(O)cc1,Potency,[1],inactive
same,Potency,[2],31 µM (active)
same,Potency,[6],30.1 µM (active)
same,Potency,[4],6.18 µM (active)
Fc1cc(Br)ccc1CBr,Potency,[1],inactive
same,Potency,[9],inactive
same,Potency,[2],inactive
same,Potency,[4],inactive
same,Potency,[5],inactive
Cc1ccccc1-n1c(Cn2ncc3c(N)ncnc32)nc2cccc(C)c2c1=O,Potency,[1],inactive
same,Potency,[2],inactive
same,Potency,[6],13.5 µM (active)
same,Potency,[7],inactive
same,"activity change, negative = inhibition",[8],-50.6%
ClC1=C(Cl)[C@]2(Cl)[C@@H]3[C@@H]4C[C@@H]([C@H]5O[C@@H]45)[C@@H]3[C@@]1(Cl)C2(Cl)Cl,Potency,[1],inactive
same,Potency,[2],inactive
CC(C)NCC(O)c1ccc([N+](=O)[O-])cc1 (stereo not drawn),Potency,[1],inactive
same,Potency,[9],inactive
same,Potency,[3],inactive
same,Potency,[4],inactive
same,Potency,[5],inactive
O=[N+]([O-])/N=C1\NCCN1Cc1ccc(Cl)nc1,Potency,[1],inactive
same,Potency,[9],inactive
same,Potency,[2],inactive
same,Potency,[7],inactive
same,"activity change, negative = inhibition",[8],-0.0091%
same,Potency,[4],inactive
same,Potency,[5],inactive
O=C(Oc1ccc([N+](=O)[O-])cc1)N1CCC(C(O)(c2ccc3c(c2)OCO3)c2ccc3c(c2)OCO3)CC1,Potency,[1],inactive
same,Potency,[7],inactive
same,"activity change, negative = inhibition",[8],-17.3%
same,Potency,[4],inactive
same,Potency,[5],inactive
CN1[C@H]2CC(O)C[C@H]1[C@H]1O[C@H]12 (stereo partly drawn),Potency,[1],inactive
same,Potency,[7],inactive
same,Potency,[4],inactive
same,Potency,[5],inactive
Cc1c(C(=O)Nc2cccc(C(F)(F)F)c2)cc(-c2ccccc2)n1CCCN1CCOCC1,Potency,[1],inactive
same,Potency,[7],inactive
same,Potency,[4],20.9 µM (active)
same,Potency,[5],23.5 µM (active)
O=C1C=CC[C@@H]2[C@H]3CCCN4CCC[C@@H](CN12)[C@@H]34,Potency,[1],inactive
same,Potency,[7],inactive
same,Potency,[8],inactive
same,Potency,[4],inactive
same,Potency,[5],inactive
COc1ccc2c(c[n+](C)c3c4cc5c(cc4ccc23)OCO5)c1OC,Potency,[1],inactive
same,"activity change, negative = inhibition",[8],-96.4%
same,Potency,Papain (Carica papaya),inactive
same,Potency,[4],inactive
same,Potency,[5],inactive
CC[C@@]1(O)C(=O)OCc2c1cc1n(c2=O)Cc2cc3ccccc3nc2-1,Potency,[1],inactive
same,"activity change, negative = inhibition",[8],-94.8%
same,Potency,Papain (Carica papaya),3.98 µM (active)
same,Potency,[4],0.0148 µM (active)
same,Potency,[5],0.0132 µM (active)
O=S(=O)(CC1CS1)c1ccc(Oc2ccccc2)cc1 (stereo not drawn),Potency,[1],inactive
same,Potency,[7],inactive
same,Potency,[8],inactive
same,Potency,[4],8.33 µM (active)
same,Potency,[5],5.25 µM (active)
CC1=C(O)C(=O)C=C2C1=CC=C1[C@@]2(C)CC[C@@]2(C)[C@@H]3C[C@](C)(C(=O)O)CC[C@]3(C)CC[C@]12C,Potency,[1],inactive
same,Potency,[6],12 µM (active)
same,Potency,[8],14.1 µM (active)
same,Potency,[4],1.48 µM (active)
same,Potency,[5],1.66 µM (active)
CC(C)Oc1cccnc1N(C)C1CCN(Cc2ccccc2)CC1,Potency,[1],inactive
same,Potency,Papain (Carica papaya),inactive
O=c1cccc2n1CC1CNC[C@H]2C1,Potency,[1],inactive
same,Potency,[7],inactive
same,"activity change, negative = inhibition",[8],-15.2%
same,Potency,[4],inactive
same,Potency,[5],inactive
CN(C)NC(=O)CCC(=O)O,Potency,[1],inactive
same,Potency,[7],inactive
same,Potency,[4],inactive
same,Potency,[5],inactive
CC(C)NC(C)Cc1ccc(I)cc1 (stereo not drawn),Potency,[1],inactive
same,Potency,[7],inactive
same,Potency,Papain (Carica papaya),inactive
same,activity,[10],0.93%
same,"activity change, negative = inhibition",[11],2.72%
CC(C)(O)C(=O)Nc1ccc([N+](=O)[O-])c(C(F)(F)F)c1,Potency,[1],inactive
same,Potency,[7],inactive
CCCCCC[C@H]1C(=O)O[C@H](C)[C@H](NC(=O)c2cccc(NC=O)c2O)C(=O)O[C@@H](C)[C@@H]1OC(=O)CC(C)C,Potency,[1],inactive
same,"activity change, negative = inhibition",[8],-94.1%
C/C=C(/C)C(=O)O[C@H]1C(C)=C2[C@H]([C@@H]1OC(=O)CCCCCCC)[C@@](C)(OC(C)=O)C[C@H](OC(=O)CCC)[C@@]1(O)[C@H]2OC(=O)[C@@]1(C)O,Potency,[1],inactive
same,Potency,[8],22.4 µM (active)
same,Potency,[4],5.8 nM (active) and 16.6 nM (active)
same,Potency,[5],6.5 nM (active) and 16.6 nM (active)
COc1ccc(C(=O)c2c(C)n(CCN3CCOCC3)c3cc(I)ccc23)cc1,Potency,[1],inactive
same,Potency,[7],inactive
same,"activity change, negative = inhibition",[8],-80.5%
same,Potency,[12],30.4 µM (active)
same,Potency,[4],18.6 µM (active)
same,Potency,[5],14.8 µM (active)
CCOC(=O)Nc1ccc(NCc2ccc(F)cc2)cc1N,Potency,[1],inactive
same,Potency,[2],19 µM (active)
same,Potency,[7],inactive
same,"activity change, negative = inhibition",[8],2.18%
same,Potency,[5],inactive
CN[C@@H]1Cc2cccc3[nH]c(=O)n(c23)C1,Potency,[1],inactive
same,Potency,[7],inactive
same,"activity change, negative = inhibition",[8],4.06%
same,Potency,[4],inactive
same,Potency,[5],inactive
C#CC1(O)CCC2C3CCC4=CC(=O)CCC4(C)C3CCC21C (stereo not drawn),Potency,[1],inactive
same,Potency,[7],inactive
same,"activity change, negative = inhibition",[8],-0.771%
same,Potency,[4],inactive
same,Potency,[5],inactive
O=C1CCCN1CC#CCN1CCCC1,Potency,[1],inactive
same,Potency,Papain (Carica papaya),inactive
NC(N)=NOCCC(N)C(=O)O (stereo not drawn),Potency,[1],inactive
same,Potency,Papain (Carica papaya),inactive
CCCC[N+]1(C)[C@H]2CC(OC(=O)[C@H](CO)c3ccccc3)C[C@H]1[C@H]1O[C@H]12 (stereo partly drawn),Potency,[1],inactive
same,Potency,[7],inactive
same,"activity change, negative = inhibition",[8],-13.1%
same,Potency,[4],inactive
same,Potency,[5],inactive
CCNC(=O)CC1N=C(c2ccc(Cl)cc2)c2cc(OC)ccc2-n2c(C)nnc21 (stereo not drawn),Potency,[1],inactive
same,"activity change, negative = inhibition",[8],-16.5%
same,Potency,[4],9.34 µM (active) and inactive and 515 nM (active)
same,Potency,[5],5.9 µM (active) and inactive and 409 nM (active)

# — PubChem BioAssay (NCATS)
